For assay [1], the system named is Wnt5a (protein binding on small-molecule microarray). Description: Wnt5a binders on small-molecule microarray, primary screen, biophysical, 635/667 nm fluorescence (AID 1142).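 Also: fluorescence read at 667 nm with signal to noise per printed feature.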 The conditions noted are these: 635 nm fluorescence, higher = more signal.
Assay [2] is described as follows: cell viability in Huh7 cells, primary screen, cytotoxicity control for HCV replication inhibitor project, CellTiter-Glo luminescence, basal, 48 h (AID 1143).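 Also: Huh7 hepatoma cells carrying a hepatitis C replication reporter with no stimulus; test concentration not given here.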 Particulars: Huh7 HCV replicon, higher = more signal, called active from +8 up or from −8 down. Background: In ATP-based viability assays light output follows the ATP content of the culture.
A short description of assay [3]: P. aeruginosa biofilm formation inhibitors, primary screen, PAO1 strain, BacTiter-Glo luminescence, LB-PBS (AID 1144). Particulars: 12 h, higher = more signal.
Assay [4] in a line: CREB reporter modulators without forskolin, primary screen, cell-based, PC12, CRE-LacZ reporter, unstimulated (AID 1145). The conditions noted are these: no forskolin, luminescence, 4.5 h, higher = more signal, called active from +8 up or from −8 down.
Assay [5] can be described thus: CREB reporter modulators under forskolin, primary screen, cell-based, PC12, CRE-LacZ reporter, forskolin-stimulated (AID 1146).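 Also: PC12 cells with 6xCRE LacZ reporter stimulated by forskolin 10 µM; beta-galactosidase reporter signal reflecting CREB driven transcription.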 The conditions noted are these: luminescence, 4.5 h, higher = more signal, called active from +8 up or from −8 down.
Assay [6] addresses Streptavidin (Streptomyces avidinii) (UniProt P22629). As to the kind of experiment: streptavidin binders on small-molecule microarray, primary screen, artefact control for SMM compound annotation, biophysical, 635/667 nm fluorescence (AID 1147).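 Also: signal reflects streptavidin binding to arrayed compounds as a control protein.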 Particulars: streptavidin binding, higher = more signal.
Assay [7] in a line: small-molecule binders of probe aInhba, primary screen, biochemical, small-molecule microarray, 635/667 nm fluorescence (AID 1148).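 Also: score merges 667nm spot fluorescence with signal-to-noise for antibody binding to printed compounds.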 Particulars: higher = more signal.
In assay [8] the target is Torsin-1A (Homo sapiens) (UniProt O14656). As to the kind of experiment: torsin A binders from cell lysate, primary screen, small-molecule microarray, wild-type, 635/667 nm (AID 1149). The conditions noted are these: COS7 hTOR1A-WT lysate, 635 nm fluorescence, higher = more signal.
Chain of Torsin-1A (Homo sapiens) (O14656 whole entry, looked up): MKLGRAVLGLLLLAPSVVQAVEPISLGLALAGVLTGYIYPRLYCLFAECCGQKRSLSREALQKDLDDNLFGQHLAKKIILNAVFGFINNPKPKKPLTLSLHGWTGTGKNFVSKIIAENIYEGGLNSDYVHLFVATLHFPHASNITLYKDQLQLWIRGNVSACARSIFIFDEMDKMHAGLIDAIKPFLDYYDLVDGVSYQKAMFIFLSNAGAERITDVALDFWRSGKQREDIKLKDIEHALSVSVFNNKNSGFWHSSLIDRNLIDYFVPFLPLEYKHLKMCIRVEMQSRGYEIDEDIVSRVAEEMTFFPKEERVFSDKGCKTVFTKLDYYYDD
Assay [9] shares this target. Description: small-molecule binders of mutant TOR1A in lysate, primary screen, cell lysate, small-molecule microarray, COS7 lysate, 635/667 nm fluorescence (AID 1150).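 Also: score pools 667 nm emission and signal to noise measuring lysate protein binding.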 The conditions noted are these: COS7 hTOR1A mutant lysate, 635 nm fluorescence, higher = more signal.
Assay [10] deals with Sonic hedgehog protein (Shh). As to the kind of experiment: small-molecule binders of Shh protein, primary screen, biochemical, small-molecule microarray, 635/667 nm fluorescence (AID 1151).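 Also: Shh protein binding to compounds spotted on small-molecule microarray slides; score combines spot fluorescence intensity with signal-to-noise across triplicate slides.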 The conditions noted are these: small-molecule microarray binding, 635 nm fluorescence; higher = more signal.

Our source for the composite z-score and z-score values is PubChem BioAssay.

Calls of active or inactive are those of the source. Unless noted, no rule for the calls is given here.

Chain of Streptavidin (Streptomyces avidinii) (P22629 whole entry, looked up): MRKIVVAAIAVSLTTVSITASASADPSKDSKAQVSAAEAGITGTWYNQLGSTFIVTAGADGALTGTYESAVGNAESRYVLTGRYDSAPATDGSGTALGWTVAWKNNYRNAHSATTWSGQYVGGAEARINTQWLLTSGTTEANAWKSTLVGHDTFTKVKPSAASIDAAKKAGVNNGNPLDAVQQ

Take `COCCOC(=O)N1C(=O)[C@@]2(c3cc(C#CCC(C(=O)OC)C(=O)OC)ccc31)[C@H](c1ccc(O)cc1)N1[C@H](c3ccccc3)[C@H](c3ccccc3)OC(=O)[C@H]1[C@@H]2C(=O)Nc1nc2ccccc2s1`: the composite z-score was 0.553 in assay [1]; 0.633 in [6]; 0.221 in [7]; 0.533 with Torsin-1A (Homo sapiens) [8]; 0.479 with Torsin-1A (Homo sapiens) [9]; 1.77 in assay [10]. The z-score was -1.48 (inactive) in assay [2], 0.164 (inactive) in assay [3], -0.195 (inactive) in [4] and -0.521 (inactive) in [5].

With `Cc1ccc(C(C)CC(O)C2C=CC3C(=O)N(C)C(=O)C3N2Nc2ccccc2)o1` (stereo not given), the composite z-score was 0.342 in assay [1]; 0.0989 in [6]; 0.0588 in assay [7]; 0.371 with Torsin-1A (Homo sapiens) [8]; -0.139 with Torsin-1A (Homo sapiens) [9]; 1.08 in assay [10]. Besides, the z-score in assay [2] is -0.206 (inactive); in assay [3], -0.368 (inactive); in assay [4] it was 0.25 (inactive); in assay [5] it was 0.471 (inactive).

As for `COc1ccc([Si](C)(C)[C@@H]2[C@@H](CC(=O)N3CCC[C@H]3CO)O[C@]3(C(=O)N(Cc4ccc(N5CCOC5=O)cc4)c4ccccc43)[C@H]2C)cc1`, the composite z-score in [1] was -0.014; in assay [6], 0.084; in [7], -0.024; with Torsin-1A (Homo sapiens) [8], 0.515; in the assay with Torsin-1A (Homo sapiens) [9], 0.557; in assay [10], 1.42. The z-score in assay [2] is -3.75 (inactive); in assay [3] it was -0.0278 (inactive); in assay [4] it was 2.4 (inactive); in assay [5] it was -1.2 (inactive).

For the molecule `CCOc1cc(C(O)C2C=CC3C(=O)N(c4ccccc4)C(=O)C3N2Nc2ccccc2F)ccc1O` (stereo not given), the composite z-score in assay [1] was 0.482; in [6], 0.376; in assay [7] it was 0.75; with Torsin-1A (Homo sapiens) [8], -0.166; with Torsin-1A (Homo sapiens) [9], 0.407; in assay [10] it was -0.663. Also, the z-score in assay [2] is 0.777 (inactive); in assay [3] it was -0.545 (inactive); in [4], 0.815 (inactive); in assay [5], 0.63 (inactive).

As to `CC(C)N1C(=O)C[C@@](C(=O)NCCN2CCOCC2)(c2ccc([N+](=O)[O-])cc2)[C@H]1c1ccc(CO)cc1`, the composite z-score is -0.182 in [1]; -0.919 in assay [6]; -0.154 in assay [7]; -2.27 in the assay with Torsin-1A (Homo sapiens) [8]; 1.04 in the assay with Torsin-1A (Homo sapiens) [9]; -1.1 in [10]. Further, the z-score in assay [2] is -2.94 (inactive); in assay [3], -1.4 (inactive); in assay [4], -0.295 (inactive); in assay [5], 0.668 (inactive).

As to `COC(=O)[C@@]1(Cc2ccc(OC)cc2)[C@H]2c3cc(C(=O)N4CCCC4)n(Cc4ccc(Cl)c(C(F)(F)F)c4)c3C[C@H]2CN1C(=O)c1ccccc1`, the composite z-score was 0.344 in assay [1]; 1.59 in assay [6]; 0.728 in assay [7]; 0.557 with Torsin-1A (Homo sapiens) [8]; 1.28 in the assay with Torsin-1A (Homo sapiens) [9]; -0.152 in [10]. For the same molecule, the z-score in [2] is -3.32 (inactive); in [3] it was 0.237 (inactive); in [4], 0.0143 (inactive); in assay [5], -0.218 (inactive).

Take `C[C@@H]1NC(=O)C([C@@H](C)OCc2ccccc2)NC(=O)[C@@]23C(=O)N[C@@H](Cc4ccccc4)C2[C@H](C)[C@@]2(C)O[C@H]2C3/C=C/C/C=C\CNC1=O` (stereo not given in full): the composite z-score in assay [1] is 0.0076; in assay [6], -1.07; in assay [7], -0.25; in the assay with Torsin-1A (Homo sapiens) [8] it was 0.0772; in the assay with Torsin-1A (Homo sapiens) [9], 0.0936; in assay [10], 1.12. Besides, the z-score in [2] was -0.371 (inactive); in assay [3], 0.571 (inactive); in assay [4], -0.507 (inactive); in assay [5] it was 0.428 (inactive).

Turning to `C#CCN1[C@@H](Cc2ccccc2)C(=O)O[C@H](Cc2ccccc2)[C@@H]1/C=C/C1CC1`, the composite z-score is -0.0041 in [1]; -0.497 in [6]; -0.0763 in assay [7]; 0.459 with Torsin-1A (Homo sapiens) [8]; 0.84 with Torsin-1A (Homo sapiens) [9]; 0.482 in assay [10]. The z-score in [2] was -3.05 (inactive); in [3] it was 1.18 (inactive); in assay [4] it was 2.12 (inactive); in [5], -0.0861 (inactive).

Turning to `O=C(NC1CC1)[C@@H]1c2ccccc2C(=O)N(Cc2ccc(OC(F)(F)F)cc2)[C@H]1c1ccc(CO)cc1`, the composite z-score was 0.227 in assay [1]; -0.894 in assay [6]; -0.176 in assay [7]; -0.0394 with Torsin-1A (Homo sapiens) [8]; 0.136 in the assay with Torsin-1A (Homo sapiens) [9]; 0.391 in assay [10]. Further, the z-score in [2] was -2.05 (inactive); in assay [3] it was -1.32 (inactive); in [4], 0.441 (inactive); in assay [5], -0.673 (inactive).

Regarding `O=C1C2C=CC(C(O)C3CCCCC3)N(n3cnnc3)C2C(=O)N1Cc1ccccc1` (stereo not given), the composite z-score in assay [1] turned out to be 0.364; in [6] it was 0.203; in assay [7], 0.229; in the assay with Torsin-1A (Homo sapiens) [8], 0.187; with Torsin-1A (Homo sapiens) [9], 0.64; in [10], 1.65. The z-score in assay [2] is -4.7 (inactive); in assay [3] it was -1.2 (inactive); in assay [4] it was -0.135 (inactive); in assay [5], -0.233 (inactive).

As to `COC(=O)[C@@]1(Cc2ccccc2)N=C(c2ccc(OCCCO)cc2)O[C@H]1c1ccccc1CN=[N+]=[N-]`, the composite z-score was 0.289 in [1]; -0.12 in assay [6]; 0.0227 in assay [7]; 0.009 in the assay with Torsin-1A (Homo sapiens) [8]; 0.668 in the assay with Torsin-1A (Homo sapiens) [9]; 1.88 in [10]. Moreover, the z-score in assay [2] is -5.03 (inactive); in assay [3], -0.621 (inactive); in assay [4] it was -0.435 (inactive); in [5], -1.97 (inactive).

On to `O=C(O)[C@H](Cc1ccccc1)n1cc(C2(O)CCCCC2)nn1`, for which the composite z-score in [1] is 0.0358; in [6], -0.338; in assay [7], -0.0221; with Torsin-1A (Homo sapiens) [8], 0.221; in the assay with Torsin-1A (Homo sapiens) [9], 0.327; in [10], -0.0164. Also, the z-score in [2] is 0.316 (inactive); in [3], 0.552 (inactive); in assay [4] it was 0.367 (inactive); in assay [5], 0.317 (inactive).

On to `CCOC(=O)C1=CCC(c2cc3ccccc3[nH]2)N(CCN2CC(C(=O)OCC)=CCC2c2cc3ccccc3[nH]2)C1` (stereo not given), for which the composite z-score in [1] stood at 0.125; in assay [6], 0.428; in assay [7] it was 0.162; with Torsin-1A (Homo sapiens) [8] it was 0.0418; in the assay with Torsin-1A (Homo sapiens) [9], 0.104; in assay [10], 0.54. The z-score was -1.74 (inactive) in assay [2], -1.85 (inactive) in assay [3], -0.275 (inactive) in assay [4] and -0.684 (inactive) in assay [5].

Turning to `COC(=O)[C@@]1(Cc2ccc(F)cc2)[C@H]2c3cc(C(=O)N(C)C)n(C)c3C[C@H]2CN1C(=O)c1ccccc1`, the composite z-score in [1] is 0.418; in assay [6], 0.069; in assay [7] it was 0.395; in the assay with Torsin-1A (Homo sapiens) [8], -0.0772; in the assay with Torsin-1A (Homo sapiens) [9] it was 0.814; in assay [10], -0.34. The z-score was -0.771 (inactive) in [2], -0.259 (inactive) in assay [3], 0.0007 (inactive) in assay [4] and -0.339 (inactive) in assay [5].

On to `O=C(NCc1ccccc1)[C@@H]1c2ccccc2C(=O)N(Cc2cc(C(F)(F)F)cc(C(F)(F)F)c2)[C@H]1c1ccc(CO)cc1`, for which the composite z-score in [1] was 0.145; in [6], 0.556; in [7] it was -0.0405; in the assay with Torsin-1A (Homo sapiens) [8], -0.137; with Torsin-1A (Homo sapiens) [9], 0.759; in [10], 1.93. In addition, the z-score in assay [2] is -1.69 (inactive); in assay [3] it was -1.69 (inactive); in assay [4] it was 0.0387 (inactive); in assay [5] it was 0.119 (inactive).
